Results filed as inconclusive are left out. A number with no mark means an inactive call. Calls of active or inactive are those of the source. Calls follow the shape of the dose curve; as a rule, active = well fitted inhibition curve with a large enough effect; inconclusive = small, poorly fitted or top-dose-only effect; inactive = no such curve, though single readings can be large or run the other way.
experiment: qHTS Assay for Lipid Storage Modulators: COS7 Assay against Probe and Analogs; conditions: COS7 lipid droplet area, BODIPY imaging, 18 h
From the text: Storing lipids as a reservoir for energy or the anabolism of elementary metabolites is a common feature of probably all cells and is conserved from bacteria to humans. The universal cellular lipid storage organelle is the so-called lipid storage droplet (LD). Although ubiquitous, LDs share a simple structure composed of a hydrophobic core that harbors the storage lipids, which is shielded by a droplet-specific phospholipid monolayer to which proteins are attached. The current model of LD biogenesis involves an incorporation of the lipid core into the membrane leaflets of the endoplasmic reticulum (ER) followed by a subsequent budding-like maturation of a LD, which ultimately pinches off. Once released, LD volume can increase by localized lipogenesis or fusion of existing droplets. Storage lipids are re-mobilized enzymatically by lipase activity. Lipase regulation in the adipocyte is heavily studied and involves multiple components including catecholamine signaling, the LD-associated proteins Perilipin and comparative gene identification-58 (CGI-58) and at least two lipases named hormone sensitive lipase (HSL) and adipocyte triglyceride lipase (ATGL). LD regulation outside of the adipocyte is poorly understood and only few components are known. However, there is an urgent need to learn more about ectopic fat depots as mislocalized storage of lipids, for example in the liver or muscle, is an eminent health problem associated with insulin resistance or the metabolic syndrome. We developed a laser-scanning cytometer assay to enable 1,536-well screening and combined the results of the small molecules screen with an RNAi database based on lipid storage. In this assay we tested analogs of the probe against a mammalian cell line (COS7), to see if these small molecules could disrupt lipid storage. NIH Molecular Libraries Probe Production Centers Network [MLPCN] NIH Chemical Genomics Center [NCGC] MLPCN Grant: MH085686 Assay Submitter (PI): Mathias Beller, Max-Planck-Institut fur Biophysikalische Chemie
COS7 cells were obtained from ATCC (CRL-1651), 5500 cells/well were dispensed into Corning 96 well imaging plate (catalog # 3340), and cultured in 100 uL of 1:1 DMEM medium (PAA) contain 10% fetal bovine serum (FBS) for 24 hours at 37 degrees C, 95% humidity, and 5% CO2. The medium was exchanged for compound treatment. Compound treatment occurred in 150 microL serum reduced medium (5% FBS) and 0.2% DMSO in presence of 400 microM oleic acid for 17-18 h. Cells were then fixed (3.7 % formaldehyde in PBS, 5 min), permeabilized (0.1% Triton X100, 5 min) and washed three times with PBS. Lipid droplets (1:2000 BODIPY 493/503) and nuclei (1:1000 Hoechst 33342) were stained for 1h. Imaging was performed in a Zeiss Axiovert automatic microscope. Number of lipid droplet accumulated in […] cells were analyzed using visual examination of the microscopic images and additional quantification by image segmentation using Cell Profiler.

Structure (SMILES) | max response [%] | Potency
CCOc1ccc(CCNC(=O)c2ccccc2)cc1OCC | -7.94 | –
CCOc1ccc(CCNC(=O)c2cc3cnccc3n2Cc2cccc(C)n2)cc1OCC | -1.53 | –
CCOc1ccc(CCNC(=O)c2cc3ccncc3n2Cc2cccc(C)c2)cc1OCC | -1.73 | –
CCOc1ccc(CCNC(=O)c2cc3cccnc3n2Cc2cccc(C)c2)cc1OCC | 0 | –
CCOc1ccc(CCNC(=O)c2cc3ncccc3n2Cc2cccc(C)n2)cc1OCC | -5.54 | –
CCOc1ccc(CCNC(=O)c2cc3cnccc3n2Cc2cccc(C)c2)cc1OCC | -13.8 | –
CCOc1ccc(CCNC(=O)c2cc3ccccc3n2Cc2ccccn2)cc1OCC | – | 1.66 µM (active)
CCOC(=O)C1CCN(C(=O)C2(NC(=O)Nc3ccccc3Cl)CCCC2)CC1 | – | 5.87 µM (active)
CCOc1ccc(CCNC(=O)c2ccc(C(=O)c3ccccc3)cc2)cc1OCC | -5.7 | –
CCOc1ccc(CCNC(=O)c2cc3ccccc3n2CCN2CCOCC2)cc1OCC | – | 5.26 µM (active)
CCOc1ccc(CCNC(=O)c2cc3ccncc3n2Cc2cccc(C)n2)cc1OCC | -22.2 | –
CCOc1ccc(CCNC(=O)c2cc3ncccc3n2Cc2cccc(C)c2)cc1OCC | 6.92 | –
CCOc1ccc(CCNC(=O)c2cc3ccccc3n2Cc2cccc(C)n2)cc1OCC | – | 0.59 µM (active)
CCOc1ccc(CCNC(=O)c2cc3sccc3n2Cc2ccc(F)cc2F)cc1OCC | – | 1.18 µM (active)
CCOc1ccc(CCNC(=O)c2cc3ccccc3n2Cc2cccc(C)c2)cc1OCC | – | 0.264 µM (active)
